Experimental data reported in the supplement of paper PMC8728848.
Many of the other results were omitted from the sample, so the strongest signals are more common in it than they were.

Legend:
Assay in all cases: glycan array binding signal (z-score within array); higher = stronger binding
Conditions in all cases: glycan notation: IUPAC condensed, linker removed
[1] = molecular target: Fuc(a1-2)Gal(b1-3)GalNAc(a1-3)[Fuc(a1-2)]Gal(b1-4)GlcNAc
Summary of the method: (§1)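 Columns mapping to the same glycan were averaged after glycan names were converted to IUPAC-condensed notation. The data come from 3228 arrays in the Consortium for Functional Glycomics database, limited to those with an available protein sequence. Binding is reported as a within-array Z-score averaged across arrays of one protein sequence and across linkers.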

[2] = molecular target: Fuc(a1-2)Gal(b1-3)GalNAc(b1-3)Gal
Summary of the method: as §1

[3] = molecular target: Fuc(a1-2)Gal(b1-3)GalNAc(b1-4)[Neu5Ac(a2-3)]Gal(b1-4)Glc
Summary of the method: as §1

[4] = molecular target: Fuc(a1-2)Gal(b1-3)GlcNAc(b1-2)Man(a1-3)[Fuc(a1-2)Gal(b1-3)GlcNAc(b1-2)Man(a1-6)]Man(b1-4)GlcNAc(b1-4)[Fuc(a1-6)]GlcNAc
Summary of the method: as §1

[5] = molecular target: Fuc(a1-2)Gal(b1-3)[Fuc(a1-4)]GlcNAc(b1-2)Man(a1-3)[Fuc(a1-2)Gal(b1-3)[Fuc(a1-4)]GlcNAc(b1-2)Man(a1-3)]Man(b1-4)GlcNAc(b1-4)GlcNAc
Summary of the method: as §1

Fuc(a1-2)Gal(b1-4)Glc6S = molecular target: Fuc(a1-2)Gal(b1-4)Glc6S
Summary of the method: as §1

[6] = molecular target: Fuc(a1-2)Gal(b1-4)GlcNAc(b1-2)Man(a1-3)[Fuc(a1-2)Gal(b1-4)GlcNAc(b1-2)Man(a1-6)]Man(b1-4)GlcNAc(b1-4)[Fuc(a1-6)]GlcNAc
Summary of the method: as §1

[7] = molecular target: Fuc(a1-2)Gal(b1-4)GlcNAc(b1-3)Gal(b1-4)GlcNAc(b1-2)Man(a1-3)[Fuc(a1-2)Gal(b1-4)GlcNAc(b1-3)Gal(b1-4)GlcNAc(b1-2)Man(a1-6)]Man(b1-4)GlcNAc(b1-4)GlcNAc
Summary of the method: as §1

[8] = molecular target: Fuc(a1-2)Gal(b1-4)[Fuc(a1-3)]GlcNAc(b1-3)GalNAc
Summary of the method: as §1

[9] = molecular target: Fuc(a1-2)Gal6S(b1-3)GlcNAc6S
Summary of the method: as §1

[10] = molecular target: Fuc(a1-2)[Gal(a1-3)]Gal(b1-4)GlcNAc(b1-3)[Fuc(a1-2)[Gal(a1-3)]Gal(b1-4)GlcNAc(b1-6)]GalNAc
Summary of the method: as §1

[11] = molecular target: Fuc(a1-2)[Gal(a1-3)]Gal(b1-4)[Fuc(a1-3)]Glc
Summary of the method: as §1

[12] = molecular target: Fuc(a1-2)[GalNAc(a1-3)]Gal(b1-3)GlcNAc(b1-6)GalNAc
Summary of the method: as §1

[13] = molecular target: Fuc(a1-2)[GalNAc(a1-3)]Gal(b1-4)Glc
Summary of the method: as §1

[14] = molecular target: Fuc(a1-2)[GalNAc(a1-3)]Gal(b1-4)GlcNAc
Summary of the method: as §1

[15] = molecular target: Fuc(a1-2)[GalNAc(a1-3)]Gal(b1-4)GlcNAc(b1-2)Man
Summary of the method: as §1

[16] = molecular target: Fuc(a1-3)[Gal(b1-4)]GlcNAc(b1-3)Gal(b1-4)[Fuc(a1-3)]GlcNAc
Summary of the method: as §1

[17] = molecular target: Fuc(a1-3)[Gal(b1-4)]GlcNAc(b1-6)GalNAc
Summary of the method: as §1

[18] = molecular target: Fuc(a1-3)[Gal3S(b1-4)]GlcNAc6S
Summary of the method: as §1

Fuc(a1-4)GlcNAc = molecular target: Fuc(a1-4)GlcNAc
Summary of the method: as §1

Gal(b1-3)Gal = molecular target: Gal(b1-3)Gal
Summary of the method: as §1

Gal(b1-3)Gal(b1-4)GlcNAc = molecular target: Gal(b1-3)Gal(b1-4)GlcNAc
Summary of the method: as §1

[19] = molecular target: Gal(b1-3)GalNAc(a1-3)[Fuc(a1-2)]Gal(b1-4)GlcNAc
Summary of the method: as §1

[20] = molecular target: Gal(b1-3)GlcNAc(b1-3)Gal(b1-4)GlcNAc(b1-6)[Gal(b1-3)GlcNAc(b1-3)]Gal(b1-4)Glc
Summary of the method: as §1

[21] = molecular target: Gal(b1-3)[Neu5Ac(a2-6)]GlcNAc(b1-4)Gal(b1-4)Glc
Summary of the method: as §1

Gal(b1-4)Gal = molecular target: Gal(b1-4)Gal
Summary of the method: as §1

[22] = molecular target: Gal(b1-4)GlcNAc(b1-2)Man(a1-3)[GlcNAc(b1-4)][Gal(b1-4)GlcNAc(b1-2)Man(a1-6)]Man(b1-4)GlcNAc(b1-4)GlcNAc
Summary of the method: as §1

[23] = molecular target: Gal(b1-4)GlcNAc(b1-2)[Gal(b1-4)GlcNAc(b1-6)]Man(a1-6)[Gal(b1-4)GlcNAc(b1-2)Man(a1-3)]Man(b1-4)GlcNAc(b1-4)GlcNAc
Summary of the method: as §1

[24] = molecular target: Gal(b1-4)GlcNAc(b1-2)[Gal(b1-4)GlcNAc(b1-6)]Man(a1-6)[Gal(b1-4)GlcNAc(b1-2)Man(a1-3)]Man(b1-4)GlcNAc(b1-4)[Fuc(a1-6)]GlcNAc
Summary of the method: as §1

[25] = molecular target: Gal(b1-4)GlcNAc(b1-3)Gal(b1-4)GlcNAc
Summary of the method: as §1

B1: SabA (Helicobacter pylori) (protein)
chain: MGSSHHHHHHSSGLVPRGSHMENLYFQGEDNGFFVSAGYQIGEAVQMVKNTGELKNLNEKYEQLSQYLNQVASLKQSIQNANNIELVNSSLNYLKSFTNNNYNSTTQSPIFNAVQAVITSVLGFWSLYAGNYFTFFVGKKVGDSGQPASVQGNPPFKTIIENCSGIENCAMDQTTYDKMKKLAEDLQAAQTNSATKGNNLCALSGCAATDSTSNPPNSTVSNALNLAQQLMDLIANTKTAMMWKNIVISGVSNTSGAITSTNYPTQYAVFNNIKAMIPILQQAVTLSQSNHTLSASLQAQATGSQTNPKFAKDIYTFAQNQKQVISYAQDIFNLFNSIPAEQYKYLEKAYLKIPNAGSTPTNPYRQVVNLNQEVQTIKNNVSYYGNRVDAALSVARDVYNLKSNQAEIVTAYNDAKTLSEEISKLPHNQVNTKDIVTLPYDKNAPAAGQSNYQINPEQQSNLNQALAAMSNNPFKKVGMISSQNNNGA
[1]
  glycan array binding signal (z-score): 0.026
[2]
  glycan array binding signal (z-score): -0.181
[3]
  glycan array binding signal (z-score): 0.208
[4]
  glycan array binding signal (z-score): 1.55
[5]
  glycan array binding signal (z-score): 3.91
Fuc(a1-2)Gal(b1-4)Glc6S
  glycan array binding signal (z-score): 0.21
[6]
  glycan array binding signal (z-score): 2.49
[7]
  glycan array binding signal (z-score): 0.579
[8]
  glycan array binding signal (z-score): 2.43
[9]
  glycan array binding signal (z-score): 3.74
[10]
  glycan array binding signal (z-score): 2.78
[11]
  glycan array binding signal (z-score): -0.48
[12]
  glycan array binding signal (z-score): -0.962
[13]
  glycan array binding signal (z-score): -0.596
[14]
  glycan array binding signal (z-score): -0.145
[15]
  glycan array binding signal (z-score): -0.319
[16]
  glycan array binding signal (z-score): 1.26
[17]
  glycan array binding signal (z-score): 1.95
[18]
  glycan array binding signal (z-score): -0.083
Fuc(a1-4)GlcNAc
  glycan array binding signal (z-score): 2.89
Gal(b1-3)Gal
  glycan array binding signal (z-score): -0.298
Gal(b1-3)Gal(b1-4)GlcNAc
  glycan array binding signal (z-score): -0.637
[19]
  glycan array binding signal (z-score): -0.576
[20]
  glycan array binding signal (z-score): -0.24
[21]
  glycan array binding signal (z-score): 0.532
Gal(b1-4)Gal
  glycan array binding signal (z-score): 0.204
[22]
  glycan array binding signal (z-score): -0.111
[23]
  glycan array binding signal (z-score): 0.291
[24]
  glycan array binding signal (z-score): 0.877
[25]
  glycan array binding signal (z-score): -0.924
